G9a block = qHTS Assay for Inhibitors of Histone Lysine Methyltransferase G9a; G9a H3K9 monomethylation, AlphaScreen, 2 h; Potency, µM (series often up to 102 µM), without a hit: at the top dose activity, negative = inhibition, usual class: inhibitors; 350,000 compounds, 8.8% hits; AID 504332, 2011; also: % is scaled to controls: 0 for no effect and ±100 for the full control effect; nearly all actives have a fitted effect of over 75% in size
Target sequence (Q96KQ7 913-1193 limits assumed): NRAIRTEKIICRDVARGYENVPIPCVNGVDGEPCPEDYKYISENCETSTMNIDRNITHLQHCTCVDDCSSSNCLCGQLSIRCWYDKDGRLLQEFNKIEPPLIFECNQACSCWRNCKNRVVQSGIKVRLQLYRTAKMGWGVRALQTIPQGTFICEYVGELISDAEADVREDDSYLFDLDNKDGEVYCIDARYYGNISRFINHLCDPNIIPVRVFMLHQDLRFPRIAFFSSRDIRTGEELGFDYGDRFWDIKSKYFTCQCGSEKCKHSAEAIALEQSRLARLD
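Step 1: enzyme (final 20 nM) with compound, 15 min RT. Step 2: substrate peptide 500 nM and SAM 20 uM, 2 h RT. Step 3: anti-H3K9me1 antibody and AlphaScreen beads, 10 min, then plate read.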
JMJD2A Tudor inh = qHTS Assay for Inhibitors of JMJD2A-Tudor Domain. Lysine-specific demethylase 4A (Homo sapiens), O75164. AlphaScreen JMJD2A-Tudor / H3K4me3 peptide binding. Potency, µM (series often up to 114 µM), inactives show top-dose activity change, negative = inhibition, actives largely listed as inhibitors. 390,000 compounds, 4.4% hits. AID 504339, 2011; also: % is scaled to controls: 0 for no effect and ±100 for the full control effect; nearly all actives have a fitted effect of over 50% in size
HP1b binding inh = HTS for Inhibitors of HP1-beta Chromodomain Interactions with Methylated Histone Tails. Potency, µM (titrated, usually from 114 µM), for inactives: top-dose activity change, negative = inhibition, most hits filed as inhibitors. 390,000 compounds, 0.56% hits. AID 540317, 2011. AlphaScreen HP1-beta / biotin-H3K9me3 peptide binding; also: nearly all actives have a fitted effect of over 70% in size
Target sequence (P83916 whole entry, looked up): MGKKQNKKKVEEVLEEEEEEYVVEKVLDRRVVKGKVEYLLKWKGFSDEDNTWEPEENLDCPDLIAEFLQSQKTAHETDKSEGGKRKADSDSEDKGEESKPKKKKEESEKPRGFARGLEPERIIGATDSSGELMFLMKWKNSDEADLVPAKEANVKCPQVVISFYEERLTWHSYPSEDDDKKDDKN
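HP1-beta protein (50 nM final) preincubated 30 min at room temperature with biotinylated H3(1-18)K9me3 peptide (50 nM) in PBS pH 7.4, 0.01% Tween-20, then compound added for 30 min. AlphaScreen streptavidin donor/nickel chelate acceptor beads (10 ug/mL final), 30 min dark, luminescence read.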
BAZ2B inh = qHTS Assay for Inhibitors of BAZ2B. Potency, µM (series often up to 114 µM), for the others: at the top dose activity change, negative = inhibition, most hits filed as inhibitors. Bromodomain adjacent to zinc finger domain protein 2B (Homo sapiens), Q9UIF8. AID 504333, 2011. 360,000 compounds, 4.4% hits. AlphaScreen BAZ2B-H3K14Ac peptide displacement; also: % is scaled to controls: 0 for no effect and ±100 for the full control effect; nearly all actives have a fitted effect of over 60% in size
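BAZ2B (50 nM) with biotin-H3(5-23)K14Ac peptide (50 nM) in PBS pH 7.4, 0.01% Tween-20, preformed 30 min, then compound 30 min at room temperature; top concentration 110uM. AlphaScreen streptavidin donor/nickel chelate acceptor beads (10 ug/mL final), 20 min dark, signal read.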
12-LOX inh = Primary qHTS assay for inhibitors of human arachidonate 12S-lipoxygenase (ALOX12): Round 2; Polyunsaturated fatty acid lipoxygenase ALOX12 (Homo sapiens), P18054; AID 1671190, 2021; Potency, µM (doses to about 108 µM), without a hit: at the highest dose activity change, negative = inhibition, actives largely listed as inhibitors; purified 12hLO, xylenol orange hydroperoxide absorbance; 580,000 compounds, 1.1% hits; also: % is scaled to controls: 0 for no effect and ±100 for the full control effect
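Hydroperoxide product was detected by ferrous iron/xylenol orange as the 573 to 405 nm absorbance ratio. Arachidonic acid at 40 uM (final) was turned over for 30 min at room temperature by 150 nM human 12hLO, pH 7.0 Hepes buffer, after 15 min compound preincubation.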
PLK1 PBD inh = qHTS for Inhibitors of PLK1-PDB (polo-like kinase 1 - polo-box domain): Primary Screen; Serine/threonine-protein kinase PLK1 (Homo sapiens), P53350; Plk1 PBD binding of FITC phosphopeptide, fluorescence polarization; Potency, µM, for the others: max response, negative = inhibition, hits mostly inhibitors; 360,000 compounds, 2.8% hits; also: series mostly up to about 57 µM; % is scaled to controls: 0 for no effect and ±100 for the full control effect; nearly all actives have a fitted effect of over 65% in size
* hit, by the source's call; ? = inconclusive; . = no result shown; [ ] = dose if it differs, or a comment. Hits are enriched below; roughly 9% of the tested compounds scored in any of these assays. Calls follow the shape of the dose curve; as a rule, active = well fitted curve in the direction sought with a large enough effect; inconclusive = small, poorly fitted or top-dose-only effect, or another doubt; inactive = no such curve, though single readings can be large; an effect the other way counts as inactive or inconclusive. Potency is read from the fitted curve at half-maximal effect.

SMILES	G9a block	JMJD2A Tudor inh	HP1b binding inh	BAZ2B inh	12-LOX inh	PLK1 PBD inh
CN1C(=S)SC(N(O)C(=O)Nc2cccc3ccccc23)C1(C)C (stereo not drawn)	45µM*	-24%	-7%	-4%	?	?
Oc1ccc(/C(Cc2ccccn2)=N\Nc2ccccc2)c(O)c1	4µM*	?	-28%	32µM*	?	-4%
Cc1ccc(-n2c(C3CCN(C(=O)c4cc(Cl)ccc4F)CC3)n[nH]c2=O)cc1	.	.	.	.	29%	.
O=C1OC(NC(=O)c2ccccc2)C(n2cc(CO)nn2)=C1Cl (stereo not drawn)	?	89µM*	?	?	5%	9.5µM*
COc1ccc2nc(C)cc(NCCN3CCOCC3)c2c1	45µM*	-12%	-10%	5%	-5%	0%
Cc1nn(-c2ccccc2)c(OC(=O)c2ccc(Br)cc2)c1S(=O)(=O)c1ccccc1	?	-36%	36%	?	?	.
Cc1ccc(C)c2sc(NC(=O)CN3C(=O)CCC3=O)nc12	.	0%[11.4 µM]	27%	4%	4%	-21%
Cc1nc2ccccc2nc1OCc1cccc(Cl)c1	6%[59 µM]	1%	19%	0%	0%	-7%
O=C1CNC(=O)/C(=C/c2ccco2)N1	-43%	12%	1%	-21%	16%	-14%
Cc1cccc(Cl)c1OCCCn1ccnc1	10µM*	7.9µM*	28µM*	28µM*	0%	-6%
O=S(=O)(Nc1ccccc1)c1ccc(NS(=O)(=O)c2c(F)cccc2F)cc1	50µM*	-14%	21%	-4%	?	-7%
Cc1c(Cl)cccc1NC(=O)CCN1C(=O)NC(C)(C)C1=O	50µM*	2%	49%	-5%	1%	2%
COc1ccc(Nc2cc3c(cn2)CN(Cc2ccncc2)CCN3)cn1	.	.	.	.	72%[176 µM]	.
COC(=O)Cc1csc(NC(=O)CSc2nnc3ccccn23)n1	4%	?	?	0%	-6%	17µM*
CC1=NN(c2ccccc2)C(=O)/C1=C\c1c(C)[nH]n(-c2ccccc2)c1=O	?	?	-10%	-35%	0%	2%
CC[n+]1c(C)n(C)c2cc(S(=O)(=O)N(C)C)ccc21	.	?	20%	-39%	8%	-8%
COc1ccc(-c2ncc3ccccn23)cc1	-41%	-30%	14%	-16%	8%	-11%
COC(=O)C1=C(C)N(Cc2ccc(Cl)cc2)C(=S)NC1c1ccc(Br)cc1 (stereo not drawn)	.	.	.	.	32µM*	.
C(=NN1CCCCCC1)c1ccc2c(c1)OCO2	.	50µM*	?	.	?	2%
Cc1cccc(OCCCSc2nc(-c3ccc(C(C)(C)C)cc3)nc3cc(=O)[nH]n23)c1C	7%[59 µM]	25µM*	1%	56µM*	-18%	.
COc1ccc(C(=O)Oc2ccc3c(=O)c(Oc4cccc(C)c4)coc3c2)cc1OC	.	.	.	.	31%	.
Cc1cc(=O)[nH]c(SCC(=O)c2ccccc2)c1C#N	?	-14%	49%	-6%	-18%	-6%
COc1ccc(CNC(=O)CCc2cn(Cc3cc(C)ccc3C)c3ccccc23)cc1OC	-37%[59 µM]	-20%	23%	?	-20%	.
O=C(c1ccccc1)N1CCN(Cc2ccccc2Br)CC1	?	5µM*	?	50µM*	?	-3%
O=C(CCCN1C(=O)/C(=C/c2cccs2)SC1=S)NNC(=O)c1ccncc1	-34%	-11%	32%	?	-10%	6%
SMILES	G9a block	JMJD2A Tudor inh	HP1b binding inh	BAZ2B inh	12-LOX inh	PLK1 PBD inh
CC(=O)NC(CC(=O)OCC(=O)c1c(N)n(C)c(=O)n(C)c1=O)c1ccccc1 (stereo not drawn)	-11%	13µM*	-12%	-18%	-13%	24µM*
CC1CCC(C(C)C)C(OC(=O)C2=C3c4ccccc4S(=O)(=O)N3CC2)C1 (stereo not drawn)	25µM*	28%	54%	-3%	?	-4%
COc1ccc(/C=C(\C#N)C(=O)NCc2ccccc2)cc1O	24%	-22%	10%	-8%	-13%	7%
CC1CCN(CCOc2cccc(Br)c2)CC1	7.9µM*	7.9µM*	?	56µM*	-33%	-8%
O=C1c2ccccc2C(=O)N1CCSc1n[nH]c(=S)s1	1.3µM*	18µM*	?	?	?	-14%
CCc1nnc(NS(=O)(=O)c2ccc(N/C=C\C(=O)c3ccc(F)cc3)cc2)s1	.	-16%	20%	?	-20%	-7%
COc1ccccc1OC(C)C(=O)Nc1cccc(-c2nc3ccccc3s2)c1 (stereo not drawn)	8.9µM*	0%	18%	2%	?	.
COc1cccc(CN2CCN(Cc3cccc4nonc34)CC2CCO)c1 (stereo not drawn)	-2%	?	?	-1%	-25%	17µM*
O=C(NCc1ccc2c(c1)OCO2)c1ccc(Br)cc1	.	1%	36%	6%	59%	-14%
CC(=O)C1=C(O)C(=O)N(c2ccc(Br)cn2)C1c1ccc(F)cc1 (stereo not drawn)	.	1.1µM*	20%	56µM*	?	-16%
CC(C)C(CCNC(=O)CN1C(=O)c2ccccc2C1=O)c1ccco1 (stereo not drawn)	-26%[59 µM]	-19%	34%	-2%	0%	-7%
O=C(NCCc1ccccc1)c1cccc(Br)c1	.	7%	58%	-1%	-6%	2%
COc1ccc(S(=O)(=O)Nc2nc3ccccc3s2)cc1OC	?	-9%	34%	-27%	0%	-7%
CCC(CC)c1nnc(NC(=O)CS(=O)(=O)c2ccccc2)s1	10µM*	-4%	-38%	0%	?	9.5µM*
CCOc1ccc(NC(=O)CCNS(=O)(=O)c2cccc3nsnc23)cc1	?	-4%	15%	-15%	-21%	-1%
COc1cccc(CN2CCN(Cc3[nH]c4ccccc4c3C)CC2CCO)c1 (stereo not drawn)	?	?	2%	35µM*	-28%	-1%
CCc1nc(CC(=O)N(CC#N)C2CC2)cs1	.	.	.	.	17%	.

High-throughput results as filed in PubChem BioAssay.
